# In PMC7819943, “Rice protein-binding microarrays: a tool to detect cis-acting elements near promoter regions in rice”:
# In all, about 39,000 sequences were measured (“fluorescence intensity (a.u.)”: median about 4,300, highest 2% from about 39,000 on). Only a selection was taken, and the highest values are over-represented in it overall.
# Molecular target: T1, OsSMF1 (Oryza sativa, UniProt Q6ZLB0 1-436)
# T1 sequence: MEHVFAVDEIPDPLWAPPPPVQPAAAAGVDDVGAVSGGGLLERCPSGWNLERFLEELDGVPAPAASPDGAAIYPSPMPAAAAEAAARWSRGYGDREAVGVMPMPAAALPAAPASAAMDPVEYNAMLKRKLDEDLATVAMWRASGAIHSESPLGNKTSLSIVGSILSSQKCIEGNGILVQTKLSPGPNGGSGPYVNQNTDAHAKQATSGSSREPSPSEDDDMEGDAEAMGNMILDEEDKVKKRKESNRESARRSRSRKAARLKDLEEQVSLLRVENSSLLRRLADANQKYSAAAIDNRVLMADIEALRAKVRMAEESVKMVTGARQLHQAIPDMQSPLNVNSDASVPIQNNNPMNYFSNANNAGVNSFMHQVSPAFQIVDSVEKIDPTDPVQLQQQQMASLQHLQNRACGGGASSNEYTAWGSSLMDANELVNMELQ
# Test: protein-binding microarray (RPBM); PBS, 2% BSA, 51.3 ng/ul salmon testes DNA, 50 uM zinc acetate, 200 nM TF, 25 C, 1 h; high values mean tight binding
# Settings: protein: recombinant; tags: N-terminal polyhistidine and DsRed monomer fusion (pET32a); chain copies: 2; label: CyDye5-dUTP incorporated in the synthesized complementary strand; 3' TTTTT single-stranded linker to array surface; dsDNA, one strand shown
# How it was run: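 Binding signal is reported as fluorescence intensity per feature (arbitrary units) from an Axon 4000B scanner. Incubation used 200 nM of each Ni–NTA-purified, N-terminally polyhistidine- and DsRed-fused transcription factor from E. coli BL21-CodonPlus on a double-stranded custom Agilent array for 1 h at 25 °C, with 50 µM zinc acetate in the buffer, followed by washing.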
row,Sequence,binding signal
1,GGTCCACCCGAATCGGAGTCAGCCAGCCAAGCCACCTAATCGGAGTCACCTAGTGCAG,4780 fluorescence intensity (a.u.)
2,GGGCTGGGGAAAATGATCGACTACTTTTAACCATTTCAGTCGGAGTCACCTAGTGCAG,3420 fluorescence intensity (a.u.)
3,TTGCCACGTAATCGCTACGTCAATGCCACGTGGGACGGAGCGGAGTCACCTAGTGCAG,43800 fluorescence intensity (a.u.)
4,CTAAACAAAGGATGAGGCTATGAGCACCCACCAACCATACCGGAGTCACCTAGTGCAG,34200 fluorescence intensity (a.u.)
5,CCTCTGGCATCCATTATTGAGTTTATTAATCCTCCATCCTCGGAGTCACCTAGTGCAG,26300 fluorescence intensity (a.u.)
6,ACGGAGAAGTCCCGAGACCGGCGCCGCCAGGACCGCCACCCGGAGTCACCTAGTGCAG,44400 fluorescence intensity (a.u.)
7,GCAAAAGCATCTTGGAGGAGATACAGTCAGCTGGCAATCCCGGAGTCACCTAGTGCAG,4160 fluorescence intensity (a.u.)
8,GCAACATAACCCATCCTAGATTGCTATATATTGGGACGAACGGAGTCACCTAGTGCAG,65500 fluorescence intensity (a.u.)
9,ATGTGACTACCACCTCTAAATTTATCTATTTTATTCACTCCGGAGTCACCTAGTGCAG,18600 fluorescence intensity (a.u.)
10,TCTGCAAGCACCAACGAGAAGCCACAAATGTTCACATCACCGGAGTCACCTAGTGCAG,3610 fluorescence intensity (a.u.)
11,TACTTAGCTAGCTAATCGCGTTGCTCTTTCTCGTACTATACGGAGTCACCTAGTGCAG,20400 fluorescence intensity (a.u.)
12,CCCACGGGATTGTCGGTCCCTCGTTTTGGTGATGCAGGACCGGAGTCACCTAGTGCAG,3570 fluorescence intensity (a.u.)
13,AATGGACCACCGTTAGTCCACCAGTCAGCCAACCAATGGCCGGAGTCACCTAGTGCAG,3360 fluorescence intensity (a.u.)
14,TTAGTGTCTGCATTGGATATGAGTCACGGGTTCTTGGTTACGGAGTCACCTAGTGCAG,12600 fluorescence intensity (a.u.)
15,AGAAGAGGTGATGTATAAAACATGTCACGATTTAATATCTCGGAGTCACCTAGTGCAG,4070 fluorescence intensity (a.u.)
16,TTTAATTATATTATCACTGACATGTGGGTCCCACTATATGCGGAGTCACCTAGTGCAG,4330 fluorescence intensity (a.u.)
17,TAGCAAGAGACCTTGTTGAGCATGTCATCAATGTCAAGTGCGGAGTCACCTAGTGCAG,4150 fluorescence intensity (a.u.)
18,GCCGCCGCTCCCTCCCAATGACCCGCCGGATCTCCTAGTGCGGAGTCACCTAGTGCAG,3160 fluorescence intensity (a.u.)
19,AGTATATCCTAAAGCGACACTTTACAGTCTCAAGGACATCCGGAGTCACCTAGTGCAG,11200 fluorescence intensity (a.u.)
20,AAATAACAAAATTACAAGTTTAACATAAATATGTAATCACCGGAGTCACCTAGTGCAG,21200 fluorescence intensity (a.u.)
21,GTTAAATTGCCACGTAAGCACCACGTCATACCACGTCAGACGGAGTCACCTAGTGCAG,51500 fluorescence intensity (a.u.)

row,Sequence,binding signal
1,TGAACCGGCCGGTTTTCATGTGAACCGTGAACCGTAATAACGGAGTCACCTAGTGCAG,3240 fluorescence intensity (a.u.)
2,AAGCTAGCGGTCACCCAGTCAGCTCACCCCGAGACGCACCCGGAGTCACCTAGTGCAG,4400 fluorescence intensity (a.u.)
3,GAAGTGGCGGCCCTTGGCGGAGAGAATGGCATGGCGAGAGCGGAGTCACCTAGTGCAG,65100 fluorescence intensity (a.u.)
4,ATAGGGTGAGAAAGCACCTCGTTTTCCACGCGCACGCTTCCGGAGTCACCTAGTGCAG,3330 fluorescence intensity (a.u.)
5,CCGTCGCCGCCAAGCATCGAGCCGCCGGCCACAGCAGCCGCGGAGTCACCTAGTGCAG,42100 fluorescence intensity (a.u.)
6,AGCCCGGCCCACCACGGGGTTTCCCTCTTCTCTAGGCCCGCGGAGTCACCTAGTGCAG,50600 fluorescence intensity (a.u.)
7,AAGAGATCCTTGTGTTTCGGAAGAATTTTGGTTGGTGTATCGGAGTCACCTAGTGCAG,23500 fluorescence intensity (a.u.)
8,ACGATATGACGGAAAAGTTGGAAGTTTGTGTGTAGAAAAGCGGAGTCACCTAGTGCAG,3140 fluorescence intensity (a.u.)
9,GTGTGATTATCTTCTCCATACCATCTCGTGCTACATGCGCCGGAGTCACCTAGTGCAG,40000 fluorescence intensity (a.u.)
10,CAAGATGGGTCGGGTTGGGTGGGGTTACTCGCACTAGCACCGGAGTCACCTAGTGCAG,3160 fluorescence intensity (a.u.)
11,TGTAACTATTCTCGCGACACGTACACACCAACACATAAACCGGAGTCACCTAGTGCAG,4520 fluorescence intensity (a.u.)
12,AGAATTTGTTCGTCACCCATATATCGGCGTCATGACCTCGCGGAGTCACCTAGTGCAG,3510 fluorescence intensity (a.u.)
13,CTTAGTCGCCATTTTCTTCCCATATCCACGCGCCACGTGGCGGAGTCACCTAGTGCAG,25100 fluorescence intensity (a.u.)
14,CCTCCTGTCAGACTGTCGTCAGTGTCACACTGTCACTGTCCGGAGTCACCTAGTGCAG,6520 fluorescence intensity (a.u.)
15,CTACCAGACCCGTGGGCCGGCTCTGCCTCGCCTAATCCAGCGGAGTCACCTAGTGCAG,47000 fluorescence intensity (a.u.)
16,TCCGCCGTCGCCGCTCCGTCCATCGCCCGCCGTCACCGCCCGGAGTCACCTAGTGCAG,4040 fluorescence intensity (a.u.)
17,TTTGGTTAGTGAATTTAGCTATCCTCTCCTTGACTTCCTACGGAGTCACCTAGTGCAG,3660 fluorescence intensity (a.u.)
18,TCTCCCCTCTCCTTCCTCCTCTCCTTTCCCCTCCTCTCTTCGGAGTCACCTAGTGCAG,17100 fluorescence intensity (a.u.)
19,GAGTTGTGCAGCCAAGTCAGCTGCACATGGGGAACAAGCGCGGAGTCACCTAGTGCAG,6520 fluorescence intensity (a.u.)
20,ATACTATGTTAATTTGTCTGTGTCCTAATGACGCACCATACGGAGTCACCTAGTGCAG,4820 fluorescence intensity (a.u.)
21,GAGCAGTAATGCGTGTGCGGCGATTGGCACGTGCATGGTGCGGAGTCACCTAGTGCAG,3780 fluorescence intensity (a.u.)
